Among the data in PubChem BioAssay (NCATS) are Potency and outcome values, retold here.

A number with no mark means an inactive call. Inconclusive results are not listed. The source made the active and inactive calls. The call rests on the fitted dose curve; in most records, active means well fitted curve in the direction sought with a large enough effect; inconclusive means small, poorly fitted or top-dose-only effect, or another doubt; inactive means no such curve, though single readings can be large; an effect the other way counts as inactive or inconclusive.

The nature of test [1]: OV-KATE Cancer Cell Toxicity qHTS against the NCATS CANVASS Library (AID 1347345). Further: potency means the concentration at half of the fitted maximal effect. A digest of the protocol: (§1)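 Following a 4 h pre-incubation of 1000 seeded cells, compounds were pinned in an 11-pnt dilution series and left for 72 h; viability then came from CellTiter-Glo.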
Test [2] is described as follows: SW1088 Cancer Cell Toxicity qHTS against the NCATS CANVASS Library (AID 1347350). Further: potency means the concentration at half of the fitted maximal effect; nearly all actives have a fitted effect of over 75% in size. A digest of the protocol:
as §1

Test [3] can be described thus: HEK293 24hr Apoptosis Induction qHTS against the NCATS CANVASS Library (AID 1347359). A digest of the protocol:
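HEK293 cells (500/well, DMEM + 10% FBS) were exposed to compounds in an 11-point series for 24 hours at 37 degrees C, then caspase-3/7 activity was read by Caspase-Glo DEVD luciferase luminescence after 15 min.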

For test [4], the target named is Luciferin 4-monooxygenase (Photinus pyralis) (UniProt P08659). Put plainly: Firefly luciferase counterscreen qHTS: Assay Interference Panel against the NCATS CANVASS Library (AID 1347363). Further: series mostly up to about 57 µM. A digest of the protocol: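 Purified P. pyralis luciferase was added to compounds (11-point series) preincubated 15 min at room temperature with substrate containing 0.013 mM D-luciferin and 0.013 mM ATP; luminescence was read after 5 min.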
Chain of Luciferin 4-monooxygenase (Photinus pyralis) (P08659 whole entry, looked up): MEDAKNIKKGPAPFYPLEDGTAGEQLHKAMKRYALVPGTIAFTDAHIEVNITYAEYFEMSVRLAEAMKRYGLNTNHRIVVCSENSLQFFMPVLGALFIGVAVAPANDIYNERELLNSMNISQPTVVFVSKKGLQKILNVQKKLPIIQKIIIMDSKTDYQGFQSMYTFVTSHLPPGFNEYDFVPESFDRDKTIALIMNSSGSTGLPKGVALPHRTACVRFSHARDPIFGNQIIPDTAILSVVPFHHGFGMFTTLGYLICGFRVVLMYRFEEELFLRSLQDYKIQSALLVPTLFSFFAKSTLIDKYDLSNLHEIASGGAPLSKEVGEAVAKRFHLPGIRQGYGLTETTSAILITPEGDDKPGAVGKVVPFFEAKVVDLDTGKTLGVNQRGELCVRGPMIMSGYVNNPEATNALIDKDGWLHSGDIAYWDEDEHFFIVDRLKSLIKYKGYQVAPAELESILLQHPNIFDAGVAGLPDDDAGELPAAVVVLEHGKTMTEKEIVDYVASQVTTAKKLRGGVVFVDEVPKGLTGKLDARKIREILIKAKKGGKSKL

Test [5] in a line: SDT Cancer Cell Toxicity qHTS against the NCATS CANVASS Library (AID 1347365). Further: nearly all actives have a fitted effect of over 60% in size. Further: potency means the concentration at half of the fitted maximal effect. Summed up: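 Dispense 500 SDT cells per well; pin-transfer compounds; incubate 72 hr at 37C, 5% CO2, 95% RH; add CellTiterGlo and read luminescence.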
The nature of test [6]: qHTS for ATAD5 Agonist screened against the NCATS CANVASS Library (AID 1347367).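 Further: luciferase reporter driven by ATAD5 which rises upon DNA damage.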 Summed up: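 Step one plated reporter cells and let them acclimate 5hr. Step two pinned compounds with MMS as positive and 0.46% DMSO as negative control. After 16hr incubation, fluorescence viability then luminescence were read.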
Test [7] can be described thus: G06 Cancer Cell Toxicity qHTS against the NCATS CANVASS Library (AID 1347368). Further: nearly all actives have a fitted effect of over 60% in size. Further: potency means the concentration at half of the fitted maximal effect. Summed up: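 Cytotoxicity toward canine glioma G06 cells is scored from cellular ATP via luminescence after 72 hr compound exposure at 500 cells/well.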
Test [8] in a line: qHTS for Hypoxia signaling pathway (HIF-1) antagonists against the NCATS CANVASS Library (AID 1347374). Further: nearly all actives have a fitted effect of over 60% in size. Further: potency means the concentration at half of the fitted maximal effect. A digest of the protocol:
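HRE-bla ME-180 cells (2,000/well, 0.5% dialyzed FBS) were pre-incubated 5 h, then given an 11-point compound series plus CoCl2 (60 uM solution as added) for 17 h at 37C. CCF4 β-lactamase read (ex 405, em 460/530 nm) after 2 h at RT.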

Test [9] can be described thus: Inflammasome Signaling qHTS Counterscreen: IL-1-beta AlphaLISA counterscreen against the NCATS CANVASS Library (AID 1347381).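 Further: cell-free check with purified IL-1β in medium and no THP-1 cells; series mostly up to about 57 µM.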 Summed up: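 To flag interference with the AlphaLISA read-out, a known amount of purified IL-1-beta (4 pg) replaced cell supernatant. Detection used anti-IL-1-beta acceptor beads, biotinylated antibody and streptavidin donor beads at room temperature.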

Test [10] can be described thus: qHTS for Activators of p53 Stress Response Pathway screened against the NCATS CANVASS Library (AID 1347388). A digest of the protocol:
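p53RE-bla HCT-116 cells (4000/well) were plated 5 h at 37C, exposed to compounds for 16 h at 37C over an 11-point concentration series, then loaded with CCF4 for 2 h at room temperature; 460/530 nm emission ratio read.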

Test [11] is described as follows: qHTS for activators of Nrf2/ARE signaling pathway screened against the NCATS CANVASS Library (AID 1347391). Further: nearly all actives have a fitted effect of over 60% in size. Further: potency means the concentration at half of the fitted maximal effect. Summed up: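 Cells carrying an ARE-driven beta-lactamase reporter (HepG2 background) are dosed for 16 h, then stained with CCF4. Cell viability in the same wells is measured by CellTiter-Glo luminescence.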
Test [12] can be described thus: qHTS for activators of dead-cell proteases activity screened against the NCATS CANVASS Library (AID 1347392).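 Further: luminescence from protease leaking out of membrane-damaged cells cleaving impermeant substrate; rising signal means more cytotoxicity.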 Summed up:
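HepG2 cells (2000/well) attached 18 h at 37C, then exposed 5 h to compounds (11-point qHTS). Dead-cell protease activity read as luminescence from cell-impermeant AAF-aminoluciferin substrate after 15 min at room temperature.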

The nature of test [13]: qHTS for inhibitors of ER calcium dysfunction: SERCaMP assay screened against the NCATS CANVASS Library (AID 1347393). Further: nearly all actives have a fitted effect of over 40% in size. Further: potency means the concentration at half of the fitted maximal effect. A digest of the protocol: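 qHTS in SH-SY5Y reporter cells: 16 h compound pretreatment, 4 h thapsigargin, then secreted Gaussia luciferase measured by luminescence.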
Test [14] in a line: qHTS for inhibitors of Wild type Zika virus screened against the NCATS CANVASS Library (AID 1347396).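 Further: ATP luminescence of surviving cells so rescue from viral cell killing; series mostly up to about 46 µM.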 Summed up: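 Vero 766 cells, 1000/well, o/n attach; cpds pin-transferred (11-pt qHTS); WT Zika added; 72 h, 37C, 5% CO2; CellTiter Glo lumi. Uninfected + vehicle = 100% inhibition.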
Test [15] is described as follows: HEK-293 Cancer Cell Toxicity qHTS against the NCATS CANVASS Library (AID 1347355). Further: nearly all actives have a fitted effect of over 65% in size. Further: potency means the concentration at half of the fitted maximal effect. A digest of the protocol:
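qHTS cytotoxicity: compounds tested in 11 concentrations on 1000 seeded cells per well over 72 h; bortezomib served as control; signal from CellTiter-Glo luminescence.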

A short description of test [16]: HPAF-II 12hr Apoptosis Induction qHTS against the NCATS CANVASS Library (AID 1347358). A digest of the protocol:
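Apoptosis in HPAF-II pancreatic cancer cells is scored as caspase 3/7 luminescence following a 12-hour exposure to an 11-point compound series.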

Test [17] in a line: OV-SAHO Cancer Cell Toxicity qHTS against the NCATS CANVASS Library (AID 1347348). Further: potency means the concentration at half of the fitted maximal effect; nearly all actives have a fitted effect of over 55% in size. A digest of the protocol:
as §1

A short description of test [18]: A2780 Cisplatin Sensitive Ovarian Cancer Cell Toxicity qHTS against the NCATS CANVASS Library (AID 1347353). Further: nearly all actives have a fitted effect of over 60% in size. Further: potency means the concentration at half of the fitted maximal effect. Summed up: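 Seventy-two-hour exposure of cisplatin-sensitive A2780 ovarian cells to an 11-concentration qHTS series; cytotoxicity is inferred from loss of ATPLite luminescence. Bortezomib titration served as positive control.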
Test [19] can be described thus: DH5-alpha competent E. coli microbial cell viability qHTS against the NCATS CANVASS Library (AID 1347377). As to conditions: outcome: dose series up to 46.1 µM unless noted. A digest of the protocol:
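Cell viability of competent DH5-alpha E. coli is scored from ATP content by luminescence. Cells sit overnight at 37C with compound across an 11-point concentration series.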

Test [20] can be described thus: KB-8-5-11 Cancer Cell Toxicity qHTS against the NCATS CANVASS Library (AID 1347364). Further: nearly all actives have a fitted effect of over 75% in size. Further: potency means the concentration at half of the fitted maximal effect. Summed up: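 Natural products were titrated in 11 points onto KB-8-5-11 cells, 500 per well, and cytotoxicity was scored from CellTiter-Glo luminescence after 72 hr culture.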

Turning to `C/C=C/C1C=CC2CC(C)CC(C)C2C1C(=O)CC(=O)NC(CO)C/C=C/CCCCC` (stereo unspecified), the Potency is 10.6 µM (active) in [1]; 14.9 µM (active) in test [2]; 1.48 µM (active) in test [5]; 1.32 µM (active) in test [7]; 29.8 µM (active) in [8]; 16.6 µM (active) in test [11]. Moreover, the Potency in [13] was 6.09 µM (active). In addition, the Potency result in test [3], in test [4], in test [6], in test [10] and in [12] was “inactive” each time. The result in [9] and in [14] was inactive.
Take `C/C=C(/C)c1c(Cl)c(OC)c(C)c2c1Oc1c(Cl)c(O)c(Cl)c(C)c1C(=O)O2`: the Potency entry in test [1], in test [15], in test [16], in test [3], in test [5] and in test [7] was “inactive” each time. Besides, the Potency entry in test [11] and in test [13] was “inactive” throughout. The Potency was 13.3 µM (active) in test [2] and 10.6 µM (active) in [8].
Regarding `CC[C@H]1[C@H](C)[C@H](c2cc(OC)c(OC)cc2OC)[C@@H](C)[C@H](c2cc(OC)c(OC)cc2OC)[C@@]12C=C(OC)C(=O)C=C2OC`, the Potency result in test [1], in test [4], in test [6], in test [10] and in test [12] was “inactive” in each case. The Potency in test [17] was 21.1 µM (active); in test [2] it was 18.8 µM (active); in test [18], 14.8 µM (active); in test [15] it was 18.7 µM (active); in test [7], 23.5 µM (active); in test [11] it was 14.8 µM (active). Further, the molecule was classed as inactive in test [19], in [9] and in test [14].
In the case of `CC(C)C[C@@H]1c2c(O)c(C=O)c(O)c(C=O)c2O[C@]2(C)C=C[C@@H](C(C)C)C[C@H]12`, the Potency result in test [1], in test [18], in test [15], in test [3], in [4] and in [20] was “inactive” each time. Besides, the Potency entry in [5], in [6], in test [7], in test [11], in test [12] and in [13] was “inactive” in each case. The molecule was called inactive in test [19], in test [9] and in test [14].
For `O=C1CC2OCC=C3CN4C5CC3C2[C@@H]2N1c1ccccc1[C@]52C[C@@H]4C1=C[C@H]2C3CC4N(CC[C@@]45c4ccccc4N(C1=O)[C@@H]25)C/C3=C/CO` (stereo partly specified), the Potency result in test [1], in [3], in test [4] and in [12] was “inactive” in each case. Further, the Potency in test [18] was 7.43 µM (active); in test [15], 16.6 µM (active); in [20], 18.7 µM (active); in test [5] it was 20.9 µM (active); in test [7], 23.5 µM (active); in test [11], 1.66 µM (active). Besides, the outcome in test [19] and in [14] was inactive.
On to `C[C@H]1C=C[C@H]2CCCC[C@@H]2[C@H]1C(=O)[C@H]1CC2=C(C(=O)O)CCN2C1=O`, for which the Potency entry in [1], in [15], in test [16], in [4], in [20] and in [5] was “inactive” each time. Further, the Potency entry in test [6], in test [8], in [10] and in [12] was “inactive” each time. Also, the results for the Potency in test [2], in [11] and in [13] were 16.8 µM (active), 16.6 µM (active) and 19.3 µM (active), respectively. Moreover, the result in test [19], in test [9] and in [14] was inactive.
